This is an account of results in PubChem BioAssay (NCI).

Experiment [1] is described as follows: NCI Yeast Anticancer Drug Screen. Data for the rad50 strain (AID 155).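 Note: 0% = growth of vehicle-only cultures of the same strain.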 The note with it: S. cerevisiae rad50 strain growth inhibition, stronger effect = higher value. The method in brief: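 Vehicle-treated cultures provide the reference for the growth inhibition reported for compound-exposed, repair-deficient yeast.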
The nature of experiment [2]: NCI Yeast Anticancer Drug Screen. Data for the mec2-1 strain (AID 157). The note with it: S. cerevisiae mec2-1 strain, stronger effect = higher value. Put shortly:
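Growth inhibition is read against vehicle-treated controls after compound exposure of the mec2-1 yeast strain, which is defective in DNA damage repair or cell cycle control.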

A short description of experiment [3]: NCI Yeast Anticancer Drug Screen. Data for the sgs1 mgt1 strain (AID 161).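 Note: 0% = growth of cultures given vehicle only.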 The settings on record: S. cerevisiae sgs1 mgt1 strain, stronger effect = higher value. Put shortly: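 Compounds are added to genetically altered yeast, and growth is compared with cultures given vehicle alone to give percent inhibition.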
A short description of experiment [4]: NCI Yeast Anticancer Drug Screen. Data for the cln2 rad14 strain (AID 165).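 Note: 0% = growth equal to vehicle treated cultures.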 The settings on record: S. cerevisiae cln2 rad14 strain, stronger effect = higher value. Put shortly: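 Growth inhibition, relative to vehicle-treated controls, is the read-out. The test organism is a yeast strain with defined genetic alterations, cln2 rad14.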
Experiment [5] can be described thus: NCI Yeast Anticancer Drug Screen. Data for the bub3 strain (AID 167). The note with it: S. cerevisiae bub3 mutant strain, stronger effect = higher value. Put shortly:
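Mutant yeast screening strain plus compound; vehicle-treated cultures serve as the 0% inhibition reference.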

Experiment [6] can be described thus: NCI Yeast Anticancer Drug Screen. Data for the mlh1 rad18 strain (AID 175). The note with it: S. cerevisiae mlh1 rad18 strain growth inhibition, stronger effect = higher value. Put shortly:
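Cells of a genetically altered yeast strain, deficient in DNA damage repair, were treated with compound. Their growth was then compared with that of vehicle-treated cultures to give inhibition.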

Setting [7] is: at 5.0 µM (retest, dose inferred, filed as 0.5).
Setting [8] is: at 50.0 µM (retest, dose inferred, filed as 5.0).

Values joined by “and” are separate entries in the source; they are usually repeats but may differ in a detail not shown here. Identical values can stand only once. Compounds without any hit were thinned out: in the full panel of roughly 79,000, 15% have a hit. Unmarked numbers belong to inactive results. Active and inactive are the calls of the source. Cut-off read from the data, not from the text of the source: active = growth inhibition above about 70%; inactive = the rest.

As for `CCC[CH2][Sn]([Cl])([CH2]C)[O][Sn]([Cl])([CH2]C)[CH2]CCC` (configuration not stated), the growth inhibition in experiment [1] (setting [7]) is 88% (active); in experiment [1] (setting [8]), 98% (active); in experiment [1] (at 50.0 µM), 83.5% (active); in experiment [2] (setting [7]), 96% (active); in experiment [2] (setting [8]) it was 99% (active); in experiment [2] (at 50.0 µM), 88.2% (active). For the same compound, the growth inhibition in experiment [3] (setting [7]) was 81% (active); in experiment [3] (setting [8]), 97% (active); in experiment [3] (at 50.0 µM), 89.6% (active); in experiment [4] (setting [7]), 84% (active); in experiment [4] (setting [8]), 97% (active); in experiment [4] (at 50.0 µM), 91.2% (active). Further, the growth inhibition in experiment [5] (setting [7]) is 84% (active); in experiment [5] (setting [8]) it was 97% (active); in experiment [5] (at 50.0 µM) it was 89.2% (active); in experiment [6] (setting [7]) it was 95% (active); in experiment [6] (setting [8]), 98% (active); in experiment [6] (at 50.0 µM), 90.2% (active).

With `OC(c1ccc(Cl)cc1)C(Cl)(Cl)Cl` (configuration not stated), the growth inhibition is 6% in experiment [1] (setting [7]); 98% (active) in experiment [1] (setting [8]); 97.6% (active) in experiment [1] (at 50.0 µM); 0% in experiment [2] (setting [7]); 98% (active) in experiment [2] (setting [8]); 96.8% (active) in experiment [2] (at 50.0 µM). Besides, the growth inhibition in experiment [3] (setting [7]) was -1%; in experiment [3] (setting [8]), 35%; in experiment [3] (at 50.0 µM), 81.2% (active); in experiment [4] (setting [7]), 1%; in experiment [4] (setting [8]), 96% (active); in experiment [4] (at 50.0 µM), 77.8% (active). In addition, the growth inhibition was -8% in experiment [5] (setting [7]); 99% (active) in experiment [5] (setting [8]); 95.3% (active) in experiment [5] (at 50.0 µM); 3% in experiment [6] (setting [7]); 97% (active) in experiment [6] (setting [8]); 97.5% (active) in experiment [6] (at 50.0 µM).

For `C1CC[N-]CC1.CC(=N\O)/C(C)=N/O.CC(=N\O)/C(C)=N/O.OC1[CH-]CCCC1.[Co+2]`, the growth inhibition was 22% in experiment [1] (setting [7]); 20% in experiment [1] (setting [8]); 23.9% in experiment [1] (at 50.0 µM); 5% in experiment [2] (setting [7]); 16% in experiment [2] (setting [8]); -1.95% in experiment [2] (at 50.0 µM). In addition, the growth inhibition in experiment [3] (setting [7]) was 28%; in experiment [3] (setting [8]), 25%; in experiment [3] (at 50.0 µM), 13.9%; in experiment [4] (setting [7]) it was 17%; in experiment [4] (setting [8]), 28%; in experiment [4] (at 50.0 µM), 76% (active). Moreover, the growth inhibition in experiment [5] (setting [7]) is 13%; in experiment [5] (setting [8]) it was 13%; in experiment [5] (at 50.0 µM) it was -5.4%; in experiment [6] (setting [7]) it was 17%; in experiment [6] (setting [8]) it was 35%; in experiment [6] (at 50.0 µM), 30.9%.

As to `C=CO/C(C)=C(\[Se]c1ccccc1)C(C)=O`, the growth inhibition in experiment [1] (setting [7]) is 4%; in experiment [1] (setting [8]), 89% (active); in experiment [1] (at 50.0 µM) it was 93.4% (active); in experiment [2] (setting [7]), 3%; in experiment [2] (setting [8]), 91% (active); in experiment [2] (at 50.0 µM), 85.9% (active). Moreover, the growth inhibition in experiment [3] (setting [7]) is 7%; in experiment [3] (setting [8]), 89% (active); in experiment [3] (at 50.0 µM), 91.8% (active); in experiment [4] (setting [7]), -10%; in experiment [4] (setting [8]) it was 38%; in experiment [4] (at 50.0 µM), 57%. Also, the growth inhibition in experiment [5] (setting [7]) is -8%; in experiment [5] (setting [8]), 65%; in experiment [5] (at 50.0 µM), 75% (active); in experiment [6] (setting [7]), 6%; in experiment [6] (setting [8]), 91% (active); in experiment [6] (at 50.0 µM), 91% (active).

In the case of `C[As](C)SCC1OC2OC(C)(C)OC2C2OC(C)(C)OC12` (configuration not stated), the growth inhibition was 28% in experiment [1] (setting [7]); 97% (active) in experiment [1] (setting [8]); 91.5% (active) in experiment [1] (at 50.0 µM); 21% in experiment [2] (setting [7]); 99% (active) in experiment [2] (setting [8]); 92.2% (active) in experiment [2] (at 50.0 µM). The growth inhibition was 45% in experiment [3] (setting [7]); 83% (active) in experiment [3] (setting [8]); 92.5% (active) in experiment [3] (at 50.0 µM); 48% in experiment [4] (setting [7]); 73% (active) in experiment [4] (setting [8]); 90.1% (active) in experiment [4] (at 50.0 µM). Besides, the growth inhibition in experiment [5] (setting [7]) is 44%; in experiment [5] (setting [8]) it was 99% (active); in experiment [5] (at 50.0 µM), 91.5% (active); in experiment [6] (setting [7]), 24%; in experiment [6] (setting [8]), 96% (active); in experiment [6] (at 50.0 µM), 90.2% (active).

For `Cc1ccc2c(c1)SP(=S)(c1ccccc1)N2` (configuration not stated), the growth inhibition in experiment [1] (setting [7]) was 6%; in experiment [1] (setting [8]), 99% (active); in experiment [1] (at 50.0 µM), 99.2% (active); in experiment [2] (setting [7]), 4%; in experiment [2] (setting [8]), 99% (active); in experiment [2] (at 50.0 µM) it was 99.5% (active). The growth inhibition in experiment [3] (setting [7]) is 8%; in experiment [3] (setting [8]), 97% (active); in experiment [3] (at 50.0 µM), 99.3% (active); in experiment [4] (setting [7]), 15%; in experiment [4] (setting [8]), 97% (active); in experiment [4] (at 50.0 µM), 54.4%. Besides, the growth inhibition in experiment [5] (setting [7]) was 0%; in experiment [5] (setting [8]), 99% (active); in experiment [5] (at 50.0 µM), 98.8% (active); in experiment [6] (setting [7]), 3%; in experiment [6] (setting [8]), 99% (active); in experiment [6] (at 50.0 µM), 98% (active).

For the compound `CCN(CCCl)c1ccc(/C=C/C2=[N+](C)c3ccccc3C2(C)C)c(C)c1`, the growth inhibition in experiment [1] (setting [7]) was -5%; in experiment [1] (setting [8]) it was 98% (active); in experiment [1] (at 50.0 µM), 62%; in experiment [2] (setting [7]), -1%; in experiment [2] (setting [8]), 99% (active); in experiment [2] (at 50.0 µM), 98.2% (active). In addition, the growth inhibition in experiment [3] (setting [7]) is -8%; in experiment [3] (setting [8]), 98% (active); in experiment [3] (at 50.0 µM), 96.8% (active); in experiment [4] (setting [7]), -4%; in experiment [4] (setting [8]), 97% (active); in experiment [4] (at 50.0 µM), 71.5% (active). Besides, the growth inhibition in experiment [5] (setting [7]) was -6%; in experiment [5] (setting [8]) it was 99% (active); in experiment [5] (at 50.0 µM), 99.2% (active); in experiment [6] (setting [7]), -1%; in experiment [6] (setting [8]) it was 98% (active); in experiment [6] (at 50.0 µM), 60.8%.

Consider `CCC(C)(C)c1ccc(O)cc1`, for which the growth inhibition in experiment [1] (setting [7]) was -1%; in experiment [1] (setting [8]) it was 16%; in experiment [1] (at 50.0 µM), -19.3% and 59.8%; in experiment [2] (setting [7]) it was -3%; in experiment [2] (setting [8]), 0%; in experiment [2] (at 50.0 µM), -17.4% and 40.9%. For the same compound, the growth inhibition in experiment [3] (setting [7]) was -10%; in experiment [3] (setting [8]), 5%; in experiment [3] (at 50.0 µM), -10.9% and 63%; in experiment [4] (setting [7]), 1%; in experiment [4] (setting [8]), -4%; in experiment [4] (at 50.0 µM), -15.2% and -13.6%. The growth inhibition is 2% in experiment [5] (setting [7]); 7% in experiment [5] (setting [8]); -28.6% and 38.3% in experiment [5] (at 50.0 µM); -2% in experiment [6] (setting [7]); 11% in experiment [6] (setting [8]); -17.7% and 64.5% in experiment [6] (at 50.0 µM).

In the case of `Oc1c(Cl)cc(Cl)cc1Cl`, the growth inhibition was -1% in experiment [1] (setting [7]); 94% (active) in experiment [1] (setting [8]); 86.5% (active) in experiment [1] (at 50.0 µM); -6% in experiment [2] (setting [7]); 67% in experiment [2] (setting [8]); 78% (active) in experiment [2] (at 50.0 µM). For the same compound, the growth inhibition was -1% in experiment [3] (setting [7]); 64% in experiment [3] (setting [8]); 94.8% (active) in experiment [3] (at 50.0 µM); -8% in experiment [4] (setting [7]); 55% in experiment [4] (setting [8]); 54.9% in experiment [4] (at 50.0 µM). Also, the growth inhibition in experiment [5] (setting [7]) was -13%; in experiment [5] (setting [8]), 90% (active); in experiment [5] (at 50.0 µM) it was 78.5% (active); in experiment [6] (setting [7]), -5%; in experiment [6] (setting [8]), 94% (active); in experiment [6] (at 50.0 µM), 95.8% (active).
